From PubChem BioAssay (NCI) come the findings set out here.

Test systems include NCI-H226 lung; NCI-H322M lung; HOP-62 NSCLC; NCI-H460 lung; HOP-92 NSCLC; NCI-H522 lung; 786-0 renal; COLO 205 colon; DU-145 prostate; A549/ATCC NSCLC.
Test in all cases: NCI-60 one-dose screen, 48 h (100 = growth as untreated, 0 = no growth, -100 = all killed)
Common to all, as to conditions: 10 µM unless noted

The panel holds about 83,000 compounds, 20% with a hit somewhere; the sample as a whole holds those more often.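 Method: cells in 96-well plates; compound added at one concentration; 48 h incubation; percent growth measured; values under 10 scored active.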 A number with no mark means an inactive call. The source made the active and inactive calls.

With `N#Cc1nc(-c2ccccc2)oc1S(=O)(=O)N1CCCCC1`, the growth in the test on NCI-H226 lung is 105%; with NCI-H322M lung it was 104%; with HOP-62 NSCLC it was 110%; in the test on NCI-H460 lung, 110%; in the test on HOP-92 NSCLC, 55.7%; in the test on NCI-H522 lung, -62% (active). The growth in the test on 786-0 renal is 24.7%; with COLO 205 colon, 44.1%; in the test on DU-145 prostate, 41.6%.
With `OC1CCN(CCCOc2c3ccccc3nc3c2oc2ccc(Cl)cc23)CC1`, the growth is 11.1% with NCI-H226 lung; -1.27% (active) in the test with NCI-H322M lung; 27% with HOP-62 NSCLC; 4.79% (active) in the test with NCI-H460 lung; 14% in the test on HOP-92 NSCLC; -51.4% (active) in the test on NCI-H522 lung. The growth in the test on 786-0 renal is 11.7%; in the test on COLO 205 colon, -13.1% (active); with DU-145 prostate, 5.05% (active).
On to `COc1ccc(/C=C2\SC(=Nc3cc(C)[nH]n3)NC2=O)cc1`, for which the growth with NCI-H226 lung is 86.8%; in the test on NCI-H322M lung, 91.9%; in the test with HOP-62 NSCLC, 85.2%; in the test with NCI-H460 lung, 102%; with HOP-92 NSCLC, 68.5%; with NCI-H522 lung, 97.4%. In addition, the results for the growth in the test on 786-0 renal, with COLO 205 colon and in the test with DU-145 prostate were 99.8%, 90.8% and 101%, respectively.
Consider `COc1cc(/C=C/C(=O)c2ccc(Cl)cc2)ccc1Oc1nc(NCCO)nc(N2CCOCC2)n1`, for which the growth was 96.5% in the test with NCI-H226 lung; 95.8% in the test on NCI-H322M lung; 92.7% with HOP-62 NSCLC; 106% with NCI-H460 lung; 102% in the test with HOP-92 NSCLC; 96.8% in the test on NCI-H522 lung. In addition, the growth with 786-0 renal was 101%; in the test with COLO 205 colon, 116%; in the test on DU-145 prostate, 107%.
As for `OC1CCc2c(-c3ccc4ncnc(N5CCc6cc(F)c(Cl)cc65)c4c3)cncc21` (configuration not stated), the growth in the test with NCI-H226 lung is 56.7%; in the test with NCI-H322M lung it was 15%; in the test with HOP-62 NSCLC, 63.7%; in the test with NCI-H460 lung, 50.7%; in the test on HOP-92 NSCLC, 23.1%; with NCI-H522 lung, 40.1%. The growth in the test on A549/ATCC NSCLC is 50.3%; with 786-0 renal, 43.7%; in the test with COLO 205 colon, 82.3%; in the test with DU-145 prostate it was 35.8%.
Regarding `NS(=O)(=O)c1cccc(Nc2nc(SCC(=O)c3ccc([N+](=O)[O-])cc3)nc3ccccc23)c1`, the growth in the test on NCI-H226 lung is -20.9% (active); with NCI-H322M lung, 82.7%; with HOP-62 NSCLC, 71.9%; with NCI-H460 lung, 36.3%; in the test on HOP-92 NSCLC, 52%; in the test with NCI-H522 lung, 19.3%. For the same compound, the growth in the test on 786-0 renal is 44.6%; with COLO 205 colon, 83.1%; in the test with DU-145 prostate, 42.8%.
For `CN(C)CCCOc1c2ccc(Cl)cc2nc2c1oc1ccc(Cl)cc12`, the growth in the test with NCI-H226 lung was 1.15% (active); with NCI-H322M lung, 18.8%; in the test with HOP-62 NSCLC it was 32.8%; in the test on NCI-H460 lung it was -74.2% (active); in the test on HOP-92 NSCLC it was 3.27% (active); with NCI-H522 lung, 21%. Besides, the growth was -93.2% (active) in the test with 786-0 renal, -11.1% (active) with COLO 205 colon and -75.7% (active) in the test with DU-145 prostate.
For the compound `COc1ccc(-n2c(SCC(=O)Nc3ccc(-c4nc5ccccc5[nH]4)cc3)nc3ccccc3c2=O)cc1`, the growth in the test with NCI-H226 lung was 48.5%; with NCI-H322M lung, 51.9%; in the test with HOP-62 NSCLC, 89.4%; in the test with NCI-H460 lung, -55.9% (active); in the test on HOP-92 NSCLC, -33.3% (active); in the test with NCI-H522 lung, -32.9% (active). The growth in the test on 786-0 renal is -95.4% (active); in the test with COLO 205 colon, 77.5%; with DU-145 prostate, 6.71% (active).
On to `CN(C)CCCOc1c2ccc(Cl)cc2nc2c1oc1ccccc12`, for which the growth in the test on NCI-H226 lung is -0.673% (active); in the test with NCI-H322M lung it was -13.1% (active); with HOP-62 NSCLC it was 7.02% (active); in the test with NCI-H460 lung, 7.64% (active); in the test with HOP-92 NSCLC, -4.3% (active); in the test on NCI-H522 lung, -39.6% (active). Besides, the growth in the test with A549/ATCC NSCLC is 10%; with 786-0 renal it was 6.22% (active); with COLO 205 colon, -59.3% (active); in the test on DU-145 prostate, 5.28% (active).
Consider `O=C(CSc1nnc(-c2ccc3nc(-c4ccc(Cl)cc4)[nH]c3c2)o1)Nc1ccc(C(=O)/C=C/c2ccc(Cl)cc2)cc1`, for which the growth with NCI-H226 lung is 86%; in the test on NCI-H322M lung, 95.4%; with HOP-62 NSCLC it was 97.9%; in the test with NCI-H460 lung, 102%; with HOP-92 NSCLC, 94.2%; in the test with NCI-H522 lung, 88.4%. Moreover, the growth with 786-0 renal is 92.6%; with COLO 205 colon it was 118%; in the test with DU-145 prostate, 111%.
On to `NS(=O)(=O)c1ccc(Nc2nc(SCC(=O)c3ccc(Cl)cc3)nc3ccccc23)cc1`, for which the growth was 87.1% in the test with NCI-H226 lung; 86.5% in the test with NCI-H322M lung; 95.3% in the test with HOP-62 NSCLC; 97.1% in the test with NCI-H460 lung; 84.4% in the test with HOP-92 NSCLC; 88% with NCI-H522 lung. Also, the growth with A549/ATCC NSCLC is 97.1%; in the test on 786-0 renal, 96%; in the test with COLO 205 colon, 107%; with DU-145 prostate, 97.1%.
With `C[C@@H]1CN(c2ccc3ncc(C#Cc4cncc(C(=O)Nc5ccc(CN6CCN(C)CC6)c(C(F)(F)F)c5)c4)n3n2)C[C@H](C)O1`, the growth was -48.8% (active) in the test with NCI-H226 lung; -19.4% (active) in the test on NCI-H322M lung; -30.1% (active) with HOP-62 NSCLC; -77.7% (active) with NCI-H460 lung; -44.4% (active) in the test with HOP-92 NSCLC; -78.8% (active) in the test on NCI-H522 lung. In addition, the growth is -82.5% (active) with A549/ATCC NSCLC, -74.8% (active) in the test with 786-0 renal, -76.8% (active) in the test with COLO 205 colon and -97.5% (active) in the test on DU-145 prostate.
As to `Cc1cc2nc3c4cc(Cl)ccc4n(CC(=S)NCCN(C)C)c3nc2cc1C`, the growth was -60.4% (active) with NCI-H226 lung; 40.1% with NCI-H322M lung; 50.1% in the test with HOP-62 NSCLC; -90.2% (active) in the test with NCI-H460 lung; -6.84% (active) with HOP-92 NSCLC; -49.4% (active) in the test with NCI-H522 lung. Further, the growth was -69.9% (active) in the test with A549/ATCC NSCLC, -95.6% (active) in the test on 786-0 renal, -39% (active) in the test on COLO 205 colon and -51.6% (active) with DU-145 prostate.
With `C/C(=C(/c1ccc(Cl)cc1)c1ccc(OCCN)cc1)c1ccc(C)cc1`, the growth in the test on NCI-H226 lung was 112%; in the test with NCI-H322M lung, 103%; in the test on HOP-62 NSCLC, 103%; in the test with NCI-H460 lung it was 100%; in the test on HOP-92 NSCLC, 87.2%; in the test on NCI-H522 lung it was 99.4%. Moreover, the growth with A549/ATCC NSCLC was 97.7%; in the test with 786-0 renal, 102%; in the test on COLO 205 colon, 114%; with DU-145 prostate, 106%.
